# Measured values reported in PubChem BioAssay (EPA / NIEHS).
# Records with an inconclusive call do not appear. Active and inactive are the calls of the source. Rule for the calls: active = hit-call score of the fitted dose curve at least 0.9, where 1 is the maximum; inconclusive = response in the unintended direction; inactive = score below 0.9.
# Target: THRA (gene 7067) (UniProt P10827)
# Experiment: TOX21_TRA_COA_Antagonist_Followup_ratio: Tox21 Thyroid Hormone Receptor alpha Antagonism through Coactivator Recruitment Follow-Up Assay, Ratio (AID 2283953)
# From the text: TOX21_TRa_COA_Antagonist_Followup is a secondary assay for specificity for the TOX21_TR_GH3_LUC_Agonist assay. The LanthaScreen TR-FRET TR coactivator assay kits were used to determine TR activity in a cell-free functional assay. A time-resolved fluorescence resonance energy transfer (TR-FRET) signal was indicative of coactivator (SRC-2) recruitment.TOX21_TRA_COA_Antagonist_Followup_ratio is assay component calculated in the TOX21_TRA_COA_Antagonist_Followup assay. The TR-FRET ratio of acceptor emission (ch2) to donor emission (ch1) is indicative of the resonance energy transfer to the fluorescein tag on the coactivator peptide following recruitment to the receptor.Data from the assay component TOX21_TRA_COA_Antagonist_Followup_ratio was analyzed into 1 assay endpoint. This assay endpoint, TOX21_TRA_COA_Antagonist_Followup_ratio, was analyzed in the positive analysis fitting direction relative to DMSO as the negative control and baseline of activity. Using a type of inducible reporter, loss-of-signal activity can be used to understand changes in the reporter gene as they relate to the gene THRA. Furthermore, this assay endpoint can be referred to as a primary readout, because this assay has produced multiple assay endpoints and this ratio serves a reporter gene function to understand target activity. To generalize the intended target to other relatable targets, this assay endpoint is annotated to the nuclear receptor intended target family, where the subfamily is non-steroidal.
# Cell Media Required: Growth (90% DMEM/F-12, 10% Fetal Bovine Calf Serum, 100U/ml Penicillin, 100 ug/ml Streptomycin), Assay (10ng/mL sodium selenite, 10 ug/mL humanapo-transferrin, 10 uM ethanolamine, 10 ug/mL insulin, 500 ug/mL bovine serum albumin (BSA))Assay Protocol: 4 uL mixture of the receptor LBDs expressed as glutathione S-transferase (GST) fusion proteins (2.5 nM for TRa and 5.0 nM for TRb) and BSA (0.10%; Sigma-Aldrich) were incubated with 23 nL of control or test compound. A time-resolved fluorescence resonance energy transfer(TR-FRET) signal was indicative of coactivator recruitment using a 2 uL mixture of fluoresce in-labeled SRC-2 peptide (200 nM) and terbium-labeled anti-GST antibody (2nM), which transferred resonance energy to the fluorescein tag on the coactivator peptide following recruitment to the receptor. Fluorescence emission ratios (520:495 nm) were collected by an Envision plate reader (excitation at 340 nm and emissions at 495 and 520 nm), and the measured values were normalized to 0% activity using DMSO-only wells and 100 activity using T3 control wells.
# Sequence of THRA (gene 7067) (P10827 whole entry, looked up): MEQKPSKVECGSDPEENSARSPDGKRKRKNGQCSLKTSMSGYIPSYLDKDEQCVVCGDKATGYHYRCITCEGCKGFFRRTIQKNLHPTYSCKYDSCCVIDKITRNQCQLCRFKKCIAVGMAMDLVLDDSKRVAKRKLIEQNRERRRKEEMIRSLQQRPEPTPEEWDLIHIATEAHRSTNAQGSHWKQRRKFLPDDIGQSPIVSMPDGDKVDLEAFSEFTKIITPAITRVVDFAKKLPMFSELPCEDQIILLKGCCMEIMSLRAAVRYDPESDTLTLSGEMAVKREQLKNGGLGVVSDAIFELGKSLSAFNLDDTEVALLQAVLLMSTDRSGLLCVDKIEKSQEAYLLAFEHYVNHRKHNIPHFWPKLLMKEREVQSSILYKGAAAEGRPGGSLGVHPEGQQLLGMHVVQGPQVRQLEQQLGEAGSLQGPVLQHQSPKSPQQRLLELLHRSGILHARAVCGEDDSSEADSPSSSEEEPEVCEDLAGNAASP
SMILES,outcome,AC50
CO[C@H]1C[C@@H]2CC[C@@H](C)[C@@](O)(O2)C(=O)C(=O)N2CCCC[C@H]2C(=O)O[C@H]([C@H](C)C[C@@H]2CC[C@@H](OCCO)[C@H](OC)C2)CC(=O)[C@H](C)/C=C(\C)[C@@H](O)[C@@H](OC)C(=O)[C@H](C)C[C@H](C)\C=C/C=C/C=C/1C,inactive,
NC(N)=NCc1cccc(I)c1,inactive,
O=C(CCCCCCCCC#CI)Oc1ccccc1,inactive,
CCCCCOc1ccc(C2SC(=O)NC2=O)cc1OCC (stereo unspecified),inactive,
O=[Se](O)O,,34.4 µM (active)
CC[C@@]1(O)C(=O)OCc2c1cc1n(c2=O)Cc2cc3c(CN(C)C)c(O)ccc3nc2-1,inactive,
CC(C)n1c(/C=C/[C@@H](O)C[C@@H](O)CC(=O)O)c(-c2ccc(F)cc2)c2ccccc21,inactive,
C[C@@H]1C[C@H]2[C@@H]3CCC4=CC(=O)C=C[C@]4(C)[C@@]3(Cl)[C@@H](O)C[C@]2(C)[C@@]1(OC(=O)c1ccco1)C(=O)CCl,inactive,
CC(=O)[C@H]1CC[C@H]2[C@@H]3C=CC4=CC(=O)CC[C@@]4(C)[C@@H]3CC[C@]12C,inactive,
O=c1[nH]c(=O)n([C@H]2C[C@H](O)[C@@H](CO)O2)cc1F,inactive,
COc1ccc2nc(NC(=O)Nc3ccccc3)sc2c1,inactive,
CC(C)=CCC1=C(O)c2ccccc2C(=O)C1=O,inactive,
Nc1c2ccccc2nc2ccccc12,inactive,
Cc1c(Nc2ncccc2C(=O)O)cccc1C(F)(F)F,inactive,
CO[C@H]1C[C@@H]2CC[C@@H](C)[C@@](O)(O2)C(=O)C(=O)N2CCCC[C@H]2C(=O)O[C@H]([C@H](C)C[C@@H]2CC[C@@H](O)[C@H](OC)C2)CC(=O)[C@H](C)/C=C(\C)[C@@H](O)[C@@H](OC)C(=O)[C@H](C)C[C@H](C)\C=C/C=C/C=C/1C,inactive,
CC1(C)S[C@@H]2[C@H](NC(=O)C(N)c3ccccc3)C(=O)N2[C@H]1C(=O)OC1OC(=O)c2ccccc21 (stereo partly specified),inactive,

SMILES,outcome,AC50
CC(C(=O)O)c1ccc(N2Cc3ccccc3C2=O)cc1 (stereo unspecified),inactive,
CC(=O)Nc1ccn(C2COC(COC(=O)c3ccccc3)O2)c(=O)n1 (stereo unspecified),inactive,
CO[C@H](C(=O)[C@@H](O)[C@@H](C)O)C1Cc2cc3cc(O[C@H]4C[C@@H](O[C@H]5C[C@@H](O)[C@H](O)[C@@H](C)O5)[C@@H](O)[C@@H](C)O4)c(C)c(O)c3c(O)c2C(=O)[C@H]1O[C@H]1C[C@@H](O[C@H]2C[C@@H](O[C@H]3C[C@](C)(O)[C@H](O)[C@@H](C)O3)[C@H](O)[C@@H](C)O2)[C@H](O)[C@@H](C)O1 (stereo partly specified),inactive,
CC[C@@]1(O)C[C@@H]2CN(CCc3c([nH]c4ccccc34)[C@@](C(=O)OC)(c3cc4c(cc3OC)N(C)[C@H]3[C@@](O)(C(=O)OC)[C@H](OC(C)=O)[C@]5(CC)C=CCN6CC[C@]43[C@@H]65)C2)C1,inactive,
O=C1C(=O)c2ncccc2-c2cccnc21,inactive,
COc1cc([C@@H]2c3cc4c(cc3[C@H](O)[C@H]3COC(=O)[C@H]23)OCO4)cc(OC)c1OC,inactive,
CCCOc1ccc2nc(NC(=O)OC)sc2c1,inactive,
Brc1cc(Oc2cc(Br)c(Br)c(Br)c2Br)c(Br)c(Br)c1Br,inactive,
Cc1nc(-c2ccc(OCC(C)C)c(C#N)c2)sc1C(=O)O,inactive,
Cc1cc(Nc2ccccc2C(=O)O)ccc1Cl,inactive,
Cc1nc2ccccc2n1Cc1ccc(Cl)cc1,inactive,
CCCC(=O)O[C@]1(C(=O)CCl)[C@@H](C)C[C@H]2[C@@H]3CCC4=CC(=O)C=C[C@]4(C)[C@@]3(F)C(=O)C[C@@]21C,inactive,
CC(C)N=C(N)/N=C(\N)Nc1ccc(Cl)cc1,inactive,
CC1(C)N=C(N)N=C(N)N1c1ccc(Cl)cc1,inactive,
COC(=O)Nc1nc2ccc(Sc3ccccc3)cc2[nH]1,inactive,
